Among the data in PubChem BioAssay are composite z-score values, retold here.

In the assay the target is Fibroblast growth factor 10 (Homo sapiens) (UniProt O15520). In words: FGF10 binders on small-molecule microarrays, primary screen, biochemical, small-molecule microarray, 635 nm fluorescence (AID 1102). The note with it: FGF10 binding, fluorescence 635 nm, higher = more signal.
Fibroblast growth factor 10 (Homo sapiens), sequence (O15520 whole entry, looked up): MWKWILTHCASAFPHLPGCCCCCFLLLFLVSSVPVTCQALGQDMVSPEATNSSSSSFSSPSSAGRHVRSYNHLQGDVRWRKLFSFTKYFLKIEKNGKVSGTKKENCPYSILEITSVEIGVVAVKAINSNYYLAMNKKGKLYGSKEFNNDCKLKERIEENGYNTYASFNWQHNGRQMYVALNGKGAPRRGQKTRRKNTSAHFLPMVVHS
`COC(=O)[C@@]1(Cc2ccccc2)[C@H]2c3cc(C(=O)N4CCCC4)n(Cc4ccccc4)c3C[C@H]2CN1C(=O)c1ccccc1`: the composite z-score was determined as 1.12.
In turn, `CC(C)C[C@@H]1NC(=O)[C@@]23C(=O)N[C@@H](Cc4ccccc4)C2[C@H](C)[C@@]2(C)O[C@H]2C3/C=C/C/C=C\CNC(=O)[C@@H]2CCCN2C1=O` (stereo not given in full) returned a composite z-score of 0.0165.
`COC(=O)[C@@]1(Cc2ccc(OC)cc2)[C@H]2c3cc(C(=O)N4CCCC4)n(CCF)c3C[C@H]2CN1C(=O)c1ccccc1` yielded a composite z-score of 1.35.
In turn, `C=C(/C(=C/C[C@@H](OC(=O)c1ccncc1)c1cccc(OCCO)c1)c1cc(C(=O)OC)ccc1OC)C(C)C` had a composite z-score of 0.709.
The value for `O=C(CS)NCCCCCNC(=O)[C@@H]1C[C@@H]2C(=O)N3CCC[C@H]3C(=O)N2[C@@H]1c1ccc(O)cc1` was 0.598.
On to `COc1cccc(C)c1NC(=O)O[C@H]1[C@H](OC(=O)Nc2ccccc2)[C@H](OC(=O)Nc2ccccc2)[C@@H](OC)O[C@@H]1CO`, for which the composite z-score came to 0.96.
The value for `COc1ccc(C#Cc2ccc3c(c2)[C@]2(C(=O)N3)[C@H](C(=O)O)[C@H]3C(=O)O[C@H](c4ccccc4)[C@H](c4ccccc4)N3[C@@H]2c2ccc(OCCO)cc2)cc1` was 0.929; that for `COc1cc2c(cc1OC)CN(C(=O)[C@@H]1[C@H]3C(=O)O[C@H](c4ccccc4)[C@H](c4ccccc4)N3[C@H](c3ccc(O)cc3)[C@@]13C(=O)Nc1ccc(C#CCNC(N)=O)cc13)CC2` was 0.641.
The value for `COc1ccc([Si](C)(C)[C@@H]2[C@@H](CCO)O[C@]3(C(=O)N(Cc4cccc(N5C(=O)COc6ccccc65)c4)c4ccccc43)[C@H]2C)cc1` was 0.247; that for `Cc1ccc(-c2cccc(=O)o2)cc1` was -0.1.
The value for `COC(=O)c1ccc(OC)c(/C=C\CC(CCc2ccccc2)OC(C)=O)c1` (stereo not given) was -0.614; that for `C=C(C(=O)CC[C@H](OC(=O)c1cccnc1)c1ccc(OCCO)cc1)C(C)C` was 1.34.
For the compound `CCCC=C(CCC)[C@@H](NS(=O)(=O)c1cccc2cccnc12)c1ccc(C(=O)OC)cc1`, the composite z-score came out at 1.58.
The value for `CC(C)CCC[C@@H](C)[C@H]1CC[C@@]2(C)C3=C(CC[C@]12C)[C@@]1(C)CC[C@H](OC(=O)c2ccc(N)cc2)C(C)(C)C1CC3` (stereo not given in full) was 0.331.
The value for `C[C@H]1ON(c2ccccc2)[C@@H](c2ccccc2)[C@@H]1C(=O)N1C(=O)OC[C@@H]1c1ccccc1` was 0.675; that for `Cc1ccc(S[C@]2(C(=O)O)CC(=O)N(Cc3ccccc3C(F)(F)F)[C@@H]2c2ccc(CO)cc2)cc1` was -0.628; that for `C=CCN1C(=O)[C@@]2(O[C@@H](CCO)[C@H]([Si](C)(C)c3ccc(OC)cc3)[C@H]2C)c2cc(NC(=O)[C@H](C)O)ccc21` was 1.26.
The value for `CN1C(=O)C2C=CC(C(O)COCc3ccccc3)N(Nc3ccccc3)C2C1=O` (stereo not given) was 0.558; that for `C=CCC(OC(C)=O)[C@@H]1[C@@H](N(Cc2cc3ccccc3o2)C(=O)Cc2ccc(OC)cc2)c2cc(OCCCO)ccc2N1C(=O)c1ccc(-c2ccccc2)cc1` (stereo not given in full) was -0.185; that for `CC1CC/C=C\[C@H]2OC34C=CCN(c5ccc(Cl)cc5)C(=O)[C@H]3N(C(CO)C(C)C)C(=O)[C@]4(C)C2C(=O)O1` (stereo not given in full) was -0.0355.
The compound `COCCOC(=O)N1C(=O)[C@@]2(c3cc(C#CC4(O)CCCCCC4)ccc31)[C@H](C(=O)N1CCc3cc(OC)c(OC)cc3C1)[C@H]1C(=O)O[C@H](c3ccccc3)[C@H](c3ccccc3)N1[C@@H]2c1ccccc1OCCO` came in with a composite z-score of 0.96.
To `CC(C)C(CO)N1C(=O)[C@@H]2[C@H]3C(=O)OCC=C[C@H]3OC23C=CCN(Cn2nnc4ccccc42)C(=O)[C@@H]13` (stereo not given in full) belongs -0.777; to `O=C1C2C=CC(C(O)c3ccc(Br)cc3)N(Nc3ccccc3)C2C(=O)N1c1ccccc1` (stereo not given), 0.295; to `CN(C)CCCCNC(=O)[C@H]1C[C@H]2C(=O)N[C@@H](CCCC[N+](C)(C)C)C(=O)N2[C@H]1c1cccc(OCCO)c1`, 0.217.
Take `O=C1C2C=CC(C(O)c3ccccn3)N(Nc3ccccc3)C2C(=O)N1c1ccccc1` (stereo not given): the composite z-score is -0.191.
As for `COC(=O)[C@@]1(Cc2ccc(OC)cc2)[C@H]2c3cc(C(=O)N(C)C)n(CCF)c3C[C@H]2CN1C(=O)c1ccccc1`, the composite z-score amounted to 0.601.
In turn, `COC(=O)[C@@]1(Cc2ccccc2N=[N+]=[N-])N=C(c2ccc(OCCCO)cc2)O[C@H]1c1ccccc1` returned a composite z-score of 0.818.
The value for `C=CCC(OC(C)=O)[C@@H]1[C@@H](N(Cc2cccc3ccccc23)C(=O)c2ccc(C)cc2)c2cc(OCCCO)ccc2N1C(=O)c1ccc2ccccc2c1` (stereo not given in full) was 0.11; that for `O=C(NCc1ccccc1)[C@]1(Cc2ccccc2)N=C(c2ccc(OCCCO)cc2)O[C@@H]1c1ccccc1` was 0.154.
To `O=C1O[C@@H](c2ccccc2)[C@@H](c2ccccc2)N2[C@@H](c3ccc(O)cc3)[C@]3(C(=O)Nc4ccc(C#CC5(O)CCCCCC5)cc43)[C@@H](C(=O)N3CCN(c4ncccn4)CC3)[C@H]12` belongs 0.74; to `COCC(=C=CC[C@@H](O)c1ccccc1OCCO)C[C@@H](O)c1ccccn1`, 0.457.
The value for `C#CCNS(=O)(=O)N(C)C` was 0.296.
With `C=CCC(OC(C)=O)[C@@H]1[C@@H](N(Cc2ccc(-c3cccc(C(F)(F)F)c3)o2)C(=O)c2cccc3ccccc23)c2cc(OCCCO)ccc2N1C(=O)c1ccc(-c2ccccc2)cc1` (stereo not given in full), the composite z-score worked out at 0.192.
The value for `COCCOC(=O)N1C(=O)[C@@]2(c3cc(C#CCC(C(=O)OC)C(=O)OC)ccc31)[C@H](c1ccc(OCCO)cc1)N1[C@H](c3ccccc3)[C@H](c3ccccc3)OC(=O)[C@H]1[C@@H]2C(N)=O` was 1.1; that for `CCCC[C@H]1OB(O)C[C@H]2C1=C(COc1ccccc1)Cn1c(=O)n(-c3ccccc3)c(=O)n12` was 0.926.
